Screens deposited in PubChem BioAssay by National Center for Advancing Translational Sciences (NCATS).
Compounds with a hit are over-represented: about 13% of the library has one in this group of screens.
HCMV antiviral: blocks human cytomegalovirus replication. AID 1259415. HFF cells, HCMV-luciferase reporter, 72 h; stronger effect = lower value. 4.5% of 410,000 active. activity change, negative = inhibition, % at 57.5 µM; in the data active = activity change below about -60%; inconclusive = no clear call, values can overlap the other calls; inactive = above about -39%
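Compounds were evaluated in HFFs infected with an HCMV luciferase reporter virus (MOI 1 PFU/cell). Luciferase in lysates collected 72 h post infection served as the replication measure.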
Pf growth 48h: inhibits P. falciparum growth in the first generation, 48 h | P. falciparum luciferase growth in erythrocytes, 48 h | Potency, µM (titrated, usually from 28.7 µM), usual class: inhibitors | 5.9% of 310,000 active
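Growth was read as firefly luciferase luminescence after a 48 h, 37 C, 5% CO2 exposure of compounds to reporter-bearing P. falciparum cultures (0.1% parasitemia, 2% hematocrit final) in Albumax-supplemented RPMI 1640.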
Pf growth 96h: P. falciparum growth inhibition at 96 hour, primary screen for plastid delayed-death inhibitors | 6.9% of 320,000 active | AID 504834 | Potency, µM (doses to about 28.7 µM), actives largely listed as inhibitors | P. falciparum luciferase reporter growth, 96 h
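Readout is luminescence from an integrated firefly luciferase in P. falciparum. Red cells, 2% hematocrit and 0.05% parasitemia final, were cultured with compound through two parasite generations (96 hours) at 37 C, 5% CO2.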
HCV inh: HCV inhibition; Huh7.5.1 HCVcc-Cre infection, luciferase reporter, 44 h; Potency, µM (highest dose often 41.8 µM), usual class: inhibitors; 3.4% of 340,000 active
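After 44 h co-culture of compound, cells and HCVcc-Cre (~0.5 moi), substrate is added for 15 min at room temperature and luciferase measured over 15 sec. Cells were seeded at 1,000/well and pre-cultured 4 h.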
A number is an active result; i = inactive; ? = inconclusive; nt = not tested or not shown; ! = not confirmed by another sample; [ ] = another dose, or the depositor's remark. Unless noted, calls come from the whole dose curve; as a rule, active = well fitted inhibition curve with a large enough effect; inconclusive = small, poorly fitted or top-dose-only effect, or another doubt; inactive = no such curve, though single readings can be large or run the other way.

SMILES | HCMV antiviral | Pf growth 48h | Pf growth 96h | HCV inh
CCCc1cc(C(=O)NC2CCCN(Cc3ccccc3F)C2)no1 (centres undefined) | ? | i | 10µM | i
Cn1cnnc1SCc1ccc(C(=O)N=Nc2c(O)n(C)c3ccccc23)cc1 | i | ? | 10µM | i
Cc1cccc(N(Cc2ccccc2)C(=O)c2cccc(S(=O)(=O)N3CC(C)OC(C)C3)c2)c1 (centres undefined) | i | 13µM | ? | ?
CCCCNC(=O)CCc1c(C)nc2nc(-c3cc(OC)cc(OC)c3)nn2c1C | -95 | nt | ? | i
COc1ccc(N(CC(=O)Nc2ccc3c(c2)OCO3)S(=O)(=O)c2ccccc2)cc1OC | i | 2.9µM | ? | ?
N=c1n(CCN2CCCCC2)c2ccccc2n1CC(O)c1cccc(Br)c1 (centres undefined) | ? | 0.59µM | 0.74µM | 13µM
Cc1ccc(CNC(=O)CSc2nc3ccccc3c(=O)n2CC2CCCO2)cc1 (centres undefined) | i | nt | nt | i
O=C(COC(=O)c1ccccc1C(=O)N1CCN(c2ccccc2)CC1)Nc1ccc(F)cc1 | i | i | nt | ?
N#Cc1ccccc1S(=O)(=O)N1CCC(Oc2ccc(-n3cnnn3)cc2)CC1 | i | nt | nt | nt
O=S(=O)(c1ccc(OC(F)(F)F)cc1)N1CCC(c2nnnn2-c2ccc(F)cc2)CC1 | -73.1 | nt | nt | nt
CC1CCN(c2ccc(-c3cccc(NS(=O)(=O)c4ccc(Cl)s4)c3)nn2)CC1 | i | nt | nt | nt
CCCCN(C)CCNC(=O)c1ccc2c(=O)n(CCc3ccccc3)c(=O)[nH]c2c1 | i | nt | nt | nt
CCn1cnc2c1c(=O)n(Cc1cccc([N+](=O)[O-])c1)c(=O)n2Cc1ccccc1 | i | 8.28µM | ? | i
COc1ccccc1OCC(=O)NNC(=O)C1CCN(c2ncnc3sc(C)c(C)c23)CC1 | i | ? | i | 11.2µM
O=C(CSc1nc2ccccc2c(=O)n1CC1CCCO1)NCC1CCCO1 (centres undefined) | i | i | 5.2µM | i
O=C(NC1=NCCS1)C12CC3CC(C1)CC(C(=O)NC1=NCCS1)(C3)C2 | i | i | i | ?
CCOc1cc(C)c(C(C)C)cc1S(=O)(=O)N1CC(C)OC(C)C1 (centres undefined) | i | 13.1µM | nt | i
Cc1c(NS(=O)(=O)c2ccc(N3CCCCC3)c([N+](=O)[O-])c2)c(=O)n(-c2ccccc2)n1C | i | i | i | i
CCOc1ccc(OCCC(=O)Nc2cccc(S(=O)(=O)N3CCCC3)c2)cc1 | i | ? | 14.7µM | 11.2µM
COc1ccc(CCn2c(=O)c3cccnc3n(CC(=O)Nc3ccc(C)cc3C)c2=O)cc1OC | i | nt | nt | nt
COc1cc(/C=C/C(=O)OCc2cn3cc(Cl)ccc3n2)ccc1O | i | 10.4µM | ? | ?
O=C(CCN1C(=O)/C(=C/c2ccccc2Cl)SC1=S)N1CCCC1 | i | ? | ? | ?
COc1ccc(-c2nnc(C3CCN(S(=O)(=O)c4cccc(Cl)c4)CC3)o2)cc1 | -94 | nt | nt | nt
CCOc1ccc(NC(=O)CCn2cccn2)cc1 | i | nt | nt | nt
Cc1nc(-c2ccc(S(=O)(=O)Nc3ccc(S(N)(=O)=O)cc3)cc2)co1 | i | i | 10µM | i
SMILES | HCMV antiviral | Pf growth 48h | Pf growth 96h | HCV inh
CCN(c1ccc(OC)cc1)S(=O)(=O)c1ccc2[nH]c3c(c2c1)CCCCC3 | i | nt | nt | nt
CCc1nc2nc(C)cc(Nc3cc(C)ccc3C)n2n1 | i | nt | nt | nt
CCSc1nnc(-c2ccccc2NC(=O)CC)c(=O)[nH]1 | i | i | 4.7µM | i
COc1ccc(Nc2nc(-c3cccs3)cs2)c(OC)c1 | i | nt | i | 10µM
CN(C)S(=O)(=O)c1ccc(C(=O)Nc2nc(-c3cccs3)cs2)cc1 | -81 | nt | ? | 10µM
O=c1c(N2CCN(c3cccc(Cl)c3)CC2)csc2ccccc12 | i | nt | nt | nt
O=S(=O)(c1ccc2nc(Nc3ccc(Br)cc3F)ccc2c1)N1CCCCC1 | i | nt | nt | nt
CC/C(O)=C1\C(=O)CC(c2ccccc2)CC1=NCCc1c(C)[nH]c2ccc(C)cc12 (centres undefined) | i | ? | ? | i[8.37 µM]
O=C(CC1Sc2ncnn2C1=O)Nc1ccc(Br)cc1 (centres undefined) | i | i | 10µM | i
CC(C)(C)c1ccc(C(O)CCCN2CCC(C(O)(c3ccccc3)c3ccccc3)CC2)cc1 (centres undefined) | i | ? | 12µM | i[8.37 µM]
COc1ccc(NC(=O)c2cnc3cc(C)ccn3c2=O)c(OC)c1 | i | nt | nt | nt
Cc1nn(C)cc1CN(C)C(=O)c1nn2c(c1Br)NC(c1cccs1)CC2C(F)(F)F (centres undefined) | i | 13µM | 5.2µM | i
O=C(NCc1cccn1Cc1ccccc1)Nc1ccc(Br)cc1F | -83 | nt | nt | nt
Nc1nc2c(c(=O)[nH]1)C(c1ccccc1)C1=C(N2)c2ccccc2C1=O (centres undefined) | i | 9.3µM | 10µM | i
CC1(C)C=Cc2cc(-c3coc4cc(O)cc(O)c4c3=O)cc(O)c2O1 | -61 | nt | nt | 11µM
CC(C)C(=O)Nc1nnc(S(=O)(=O)N(C)c2ccc(Cl)cc2)s1 | i | i | 2.9µM | i
Cc1c(C(=O)Nc2ccc(Nc3ccccc3)cc2)cccc1[N+](=O)[O-] | i | i | ? | ?
COc1ccc2c(c1)Cc1sc(NC(=O)c3ccccc3)nc1-2 | i | nt | 2.94µM | ?
O=C(CSc1nc2nc(-c3cccs3)cc(C(F)(F)F)c2c(=O)[nH]1)Nc1ccc(F)c(F)c1 | -97.1 | i | i | ?
CCN(Cc1ccccc1)C(=O)CN1C(=O)CSc2ccc(S(=O)(=O)N(CC)CC)cc21 | i | nt | nt | nt
CC(Oc1ccc2c(-c3ccccc3)cc(=O)oc2c1)C(=O)NCC1CCC(C(=O)O)CC1 (centres undefined) | i | 5.2µM! | 3.3µM | ?
CC(=O)Nc1ccc(NC(=O)c2cnc(N3CCN(Cc4cccc(C(F)(F)F)c4)C3=O)o2)cc1 | i | nt | nt | nt
COc1ccccc1-c1ccc(OCCCN2CCC(C(O)(c3ccccc3)c3ccccc3)CC2)cc1 | -99 | nt | nt | nt
Cc1cccc(NC(=O)Nc2nnc(N(C)C3CCCCC3)s2)c1C | i | nt | nt | nt
CCCNC(=O)CSc1nc2nc(C)c(Cc3ccccc3Cl)c(C)n2n1 | i | nt | nt | nt
SMILES | HCMV antiviral | Pf growth 48h | Pf growth 96h | HCV inh
COc1cccc(CNC(=O)c2ccc(CN3CC(=O)N4CCCCC4C3=O)cc2)c1 (centres undefined) | i | nt | nt | nt
CC(C)C(=O)Nc1cccc(NC(=S)NC(=O)c2ccc3c(c2)OCO3)c1 | i | ? | i | i
COc1ccccc1NC(=O)C12CC3CC(C1)CC(c1ccc(C)cc1)(C3)C2 | i | 0.657µM | i | i
CCOc1cccc(OCCCn2c(-c3ccc(Br)cc3)nc3ccccc3c2=O)c1 | i | nt | nt | nt
Cc1cc(C)cc(-n2ccnc2SCC(=O)Nc2cccc3ccccc23)c1 | i | nt | nt | nt
COc1ccc(CC(=O)Oc2ccc(C#N)cc2)cc1 | i | i | ? | i
Cc1nn(Cc2ccccc2)c(C)c1NC(=O)c1cc2nc(-c3ccco3)cc(C(F)(F)F)n2n1 | i | 11.7µM | i[5.75 µM] | ?
CNc1ncnc2c1ncn2[C@H]1CN(Cc2ccc(-c3ccccc3)cc2)C[C@@H](CO)O1 | i | nt | nt | nt
Cc1onc(-c2ccccc2)c1C(=O)N/N=C/C(Br)=C/c1ccccc1 | -70.3 | i | i | ?
O=C(Nc1cnn(Cc2ccc(F)cc2)c1)c1cc(-c2ccco2)on1 | i | i | ? | i
O=C(CSc1nc2ccccc2nc1Cc1ccccc1)Nc1ccc2c(c1)OCO2 | i | nt | nt | nt
Cc1cccc(Nc2cc(C)nc3nc(Cc4ccc(Cl)cc4)nn23)c1 | i | nt | nt | nt
Cc1cc(NC(=O)c2ccc3nccnc3c2)ccc1Br | i | nt | nt | ?
CN(C)CCNc1nc2sc3c(c2c(=O)n1CCc1ccccc1)CCCCC3 | -99 | 2.1µM | 2.3µM | ?
COc1ccc(-c2nc(CCNC(=O)c3cc(OC)c(OC)c(OC)c3)cs2)cc1 | i | nt | nt | nt
CCN1C(=O)C(c2nnnn2-c2c(C)cccc2C)N(CCc2ccccc2)C1=O (centres undefined) | i | nt | nt | nt
Cc1ccc(-n2nc3c(c2NC(=O)C(C)(C)C)CSC3)c(C)c1 | i | i | nt | i
